Screens as filed in PubChem.
Hits are enriched below; roughly 11% of the tested compounds scored in any of these assays.
PLK1 PBD inh – qHTS for Inhibitors of PLK1-PDB (polo-like kinase 1 - polo-box domain): Primary Screen; actives 2.8% (n = 360,000); Serine/threonine-protein kinase PLK1 (Homo sapiens), P53350; Plk1 PBD binding of FITC phosphopeptide, fluorescence polarization; Potency, µM, usual class: inhibitors; also: series mostly up to about 57 µM; nearly all actives have a fitted effect of over 65% in size
VDR inh – Inhibitors of the vitamin D receptor (VDR): qHTS; actives 0.93% (n = 400,000); Potency, µM, most hits filed as inhibitors; VDR-SRC2-3 peptide fluorescence polarization, 2 h
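Fluorescence polarization assay measuring small-molecule disruption of VDR binding to the coregulator peptide SRC2-3. Compounds were pin-transferred (23 nl) into the reagent mix and incubated 2 h at room temperature before reading.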
HP1b binding inh – HTS for Inhibitors of HP1-beta Chromodomain Interactions with Methylated Histone Tails; Chromobox protein homolog 1 (Homo sapiens), P83916; AlphaScreen HP1-beta / biotin-H3K9me3 peptide binding; Potency, µM (series often up to 114 µM), most hits filed as inhibitors; actives 0.56% (n = 390,000); AID 540317, 2011; also: nearly all actives have a fitted effect of over 70% in size
Target sequence (P83916 whole entry, looked up): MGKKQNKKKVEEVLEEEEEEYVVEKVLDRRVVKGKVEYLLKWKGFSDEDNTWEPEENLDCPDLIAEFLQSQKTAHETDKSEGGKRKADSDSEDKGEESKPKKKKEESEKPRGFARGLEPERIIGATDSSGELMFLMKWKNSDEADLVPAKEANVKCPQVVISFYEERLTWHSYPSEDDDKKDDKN
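AlphaScreen: HP1-beta (50 nM) preformed 30 min with biotin-H3(1-18)K9me3 peptide (50 nM) in PBS pH 7.4, 0.01% Tween-20. Compound added for 30 min at RT, then streptavidin donor/nickel chelate acceptor beads (10 ug/mL) for 30 min.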
BAZ2B inh – qHTS Assay for Inhibitors of BAZ2B | AID 504333, 2011 | Potency, µM (titrated, usually from 114 µM), usual class: inhibitors | Bromodomain adjacent to zinc finger domain protein 2B (Homo sapiens), Q9UIF8 | AlphaScreen BAZ2B-H3K14Ac peptide displacement | actives 4.4% (n = 360,000); also: nearly all actives have a fitted effect of over 60% in size
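In this displacement format the biotinylated H3(5-23) peptide acetylated at Lys14 serves as ligand at 50 nM, with BAZ2B at 50 nM in PBS pH 7.4 containing 0.01% Tween-20. Donor and acceptor beads are 10 ug/mL final.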
G9a inh – qHTS Assay for Inhibitors of Histone Lysine Methyltransferase G9a. G9a H3K9 monomethylation, AlphaScreen, 2 h. Histone-lysine N-methyltransferase EHMT2 (Homo sapiens), Q96KQ7. Potency, µM (top dose mostly 102 µM), hits mostly inhibitors. actives 8.8% (n = 350,000). AID 504332, 2011; also: nearly all actives have a fitted effect of over 75% in size
Target sequence (Q96KQ7 913-1193 limits assumed): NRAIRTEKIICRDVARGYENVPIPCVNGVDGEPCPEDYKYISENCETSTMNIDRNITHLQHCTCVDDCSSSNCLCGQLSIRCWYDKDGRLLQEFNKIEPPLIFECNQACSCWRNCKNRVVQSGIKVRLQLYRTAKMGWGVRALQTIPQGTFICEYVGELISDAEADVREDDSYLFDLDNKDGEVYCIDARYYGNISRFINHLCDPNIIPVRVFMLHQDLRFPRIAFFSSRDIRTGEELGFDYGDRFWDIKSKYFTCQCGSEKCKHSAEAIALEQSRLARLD
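Step 1: enzyme (final 20 nM) with compound, 15 min RT. Step 2: substrate peptide 500 nM and SAM 20 uM, 2 h RT. Step 3: anti-H3K9me1 antibody and AlphaScreen beads, 10 min, then plate read.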
JMJD2A Tudor – qHTS Assay for Inhibitors of JMJD2A-Tudor Domain; Lysine-specific demethylase 4A (Homo sapiens), O75164; AlphaScreen JMJD2A-Tudor / H3K4me3 peptide binding; Potency, µM (titrated, usually from 114 µM), hits mostly inhibitors; actives 4.4% (n = 390,000); also: nearly all actives have a fitted effect of over 50% in size
Each line names hits and unclear results; the compound was inactive in the other large screens; ! = not active in a repeat. Calls follow the shape of the dose curve; as a rule, active = well fitted curve in the direction sought with a large enough effect; inconclusive = small, poorly fitted or top-dose-only effect, or another doubt; inactive = no such curve, though single readings can be large; an effect the other way counts as inactive or inconclusive.

Cc1cccc(N2CCN(S(=O)(=O)c3ccc(-c4cnc(C5CC5)o4)cc3)CC2)c1C	BAZ2B inh inconclusive (no result: PLK1 PBD inh)
CCOc1ccc(NC(=O)COC(=O)Cc2ccc(S(=O)(=O)N3CCOCC3)s2)cc1	BAZ2B inh inconclusive, G9a inh 40µM
CCn1c(SCc2ccccc2)nnc1C1CCN(S(=O)(=O)c2ccc(OC)cc2)CC1	none (no result: G9a inh)
COc1ccc(-c2nnc(SCC(=O)Nc3ccccc3)n2C)cc1	none
CN1CCc2c(cc(O)c(O)c2Cl)C(c2cccc(Cl)c2)C1 (stereo not given)	G9a inh 8.9µM (no result: PLK1 PBD inh, VDR inh, HP1b binding inh, BAZ2B inh, JMJD2A Tudor)
CCOc1ccccc1NC(=O)CCNC(=O)C1CCN(S(=O)(=O)c2ccccc2)CC1	none (no result: VDR inh, HP1b binding inh, BAZ2B inh, G9a inh, JMJD2A Tudor)
CC(=O)Nc1ccc(NC(=O)c2csnn2)cc1	G9a inh inconclusive (no result: PLK1 PBD inh)
NC(=O)C1CCN(C2=C(NS(=O)(=O)c3ccc(Br)cc3)C(=O)c3ccccc3C2=O)CC1	VDR inh inconclusive, HP1b binding inh inconclusive, BAZ2B inh 40µM, JMJD2A Tudor 79µM (no result: G9a inh)
O=C(NC(=S)Nc1ccc2oc(=O)ccc2c1)c1ccccc1F	none
Oc1ccc(/C=N\Nc2nncc(-c3ccccc3)n2)cc1	none (no result: G9a inh)
N#Cc1ccccc1Cn1c(=O)n(CCCC(=O)NCc2ccc3c(c2)OCO3)c(=O)c2sccc21	none (no result: PLK1 PBD inh)
Cc1cc(C)c([N+](=O)[O-])cc1-c1ccc(/C=N/c2c(-c3ccco3)nc3ccccn23)o1	VDR inh inconclusive, HP1b binding inh inconclusive, BAZ2B inh 10µM, JMJD2A Tudor 6.3µM
Cn1c(C(=O)N2CCN(c3ncccn3)CC2)cc2c(=O)n(C)c3ccccc3c21	G9a inh 45µM
CC1(C)Cc2c(sc(NC(=O)C(=O)N3CCCC3)c2C#N)CO1	PLK1 PBD inh inconclusive, G9a inh 28µM, JMJD2A Tudor inconclusive
CC(C)(C)c1csc(NC(=O)CSc2nc3ccccc3c(=O)[nH]2)n1	PLK1 PBD inh inconclusive
Cc1cccc(CN2CCN(C3CN(Cc4cn(Cc5ccc(F)cc5)nn4)S(=O)(=O)C3)CC2)c1 (stereo not given)	none (no result: VDR inh, HP1b binding inh, BAZ2B inh, G9a inh, JMJD2A Tudor)
CCN(CC(=O)NCc1ccc(F)cc1)Cc1cc(=O)n2ccsc2n1	G9a inh 44.7µM
Nc1nnc(/C=C/c2ccccc2Cl)s1	PLK1 PBD inh inconclusive, G9a inh 50µM
CCOc1ccc(N2C(=O)CC(N3CCN(c4ccc([N+](=O)[O-])cc4)CC3)C2=O)cc1 (stereo not given)	G9a inh 7.9µM
O=[N+]([O-])c1ccc(O)c(-c2ccnc3cc(-c4ccccc4)nn23)c1	none (no result: PLK1 PBD inh)
O=S(=O)(Nc1ccc(Br)cc1)c1cccc(NC(=S)NCCN2CCOCC2)c1	PLK1 PBD inh inconclusive, G9a inh 32µM
COc1ccc(NC(=O)Nc2cc(C(=O)O)ccc2N2CC3CC(C2)c2cccc(=O)n2C3)c(OC)c1 (stereo not given)	none
O=C(O)c1ccc2c(c1)S(=O)(=O)c1cc(N3CCN(c4cnccn4)CC3)ccc1C2=O	none (no result: VDR inh, HP1b binding inh, BAZ2B inh, G9a inh, JMJD2A Tudor)
CCN(CC)S(=O)(=O)c1ccc(-c2csc(=Nc3cccc(C(F)(F)F)c3)n2Cc2ccc3c(c2)OCO3)cc1	G9a inh inconclusive, JMJD2A Tudor inconclusive (no result: PLK1 PBD inh)
COc1ccc(-c2sc3ccc(N4CCOCC4)cc3c2C#CC(C)(C)O)cc1	BAZ2B inh 50.1µM, JMJD2A Tudor inconclusive
CN(C)S(=O)(=O)c1ccc(N2CCCC2)c(C(=O)NC2CCC(O)CC2)c1 (stereo not given)	none
COc1ccc(C(O)P(=O)(OC(C)C)c2ccc(N(C)C)cc2)c(OC)c1 (stereo not given)	JMJD2A Tudor 22µM
COc1ccc(-c2nc(-c3ccccc3)c(-c3ccc(O)cc3)[nH]2)cc1	HP1b binding inh inconclusive, BAZ2B inh 35µM, G9a inh inconclusive, JMJD2A Tudor 28µM (no result: PLK1 PBD inh)
Cc1ccc(C(=O)Cn2c(C(=O)/C=C/c3ccccc3)nc3ccccc32)cc1	none (no result: G9a inh)
Cc1cc(N/N=C/c2ccc(N(C)C)cc2)nc(NCc2ccccc2)n1	BAZ2B inh 13µM, JMJD2A Tudor inconclusive
COc1cccc(C(=S)N2CCCC2)c1OC	PLK1 PBD inh 24µM, VDR inh inconclusive, HP1b binding inh inconclusive, G9a inh 8.9µM
O=C(O)c1cc(S(=O)(=O)O)cc(Nc2c3ccccc3nc3ccccc23)c1O	HP1b binding inh inconclusive, BAZ2B inh inconclusive, G9a inh 18µM, JMJD2A Tudor inconclusive
COc1ccc(C(C[N+](=O)[O-])c2c(-c3ccccc3)cc3ccccn23)c(OC)c1 (stereo not given)	VDR inh 71µM, BAZ2B inh 79µM, G9a inh 10µM, JMJD2A Tudor inconclusive
CC(C)NC(=O)CN1C(=O)CCn2nc(-c3cn(C)c4ccccc34)cc21	none (no result: PLK1 PBD inh)
C#CCOCCOCCOCCNc1nc(N2CCN(C(=O)CCCCCCCCCCNC(=O)[C@H]([C@@H](C)CC)n3cc(CCCCCN)nn3)CC2)nc(N2CCN(C(=O)CCCCCCCCCCNC(=O)[C@H]([C@@H](C)CC)n3cc(CCCCN=C(N)N)nn3)CC2)n1	BAZ2B inh 56µM (no result: PLK1 PBD inh, VDR inh, HP1b binding inh, JMJD2A Tudor)
Cc1ccccc1OCC(=O)Nc1ccc2nc(SCC(=O)N3CCCC3)sc2c1	none (no result: PLK1 PBD inh)
Cn1c(=O)c2c(nc(NN=C3CCCCC3)n2C)n(C)c1=O	HP1b binding inh inconclusive, G9a inh 50.1µM (no result: BAZ2B inh)
CCNc1nc(NCC)nc(N/N=C/c2cc(OC)c(OC)c(OC)c2)n1	VDR inh inconclusive
Cn1c(=O)oc2cc(S(=O)(=O)N3CCC(C(=O)Nc4ccc(F)c(Cl)c4)CC3)ccc21	none (no result: PLK1 PBD inh)
CN(C)c1ccc(C(CNS(=O)(=O)c2ccc3ccccc3c2)N2CCOCC2)cc1 (stereo not given)	HP1b binding inh inconclusive, BAZ2B inh 50µM, JMJD2A Tudor inconclusive
Cc1cccc(Cl)c1NC(=S)NN	G9a inh 3.5µM
O=C(NCN1CCCCC1)c1cnccn1	G9a inh inconclusive
Cc1cccc2cc(C(c3nnnn3Cc3ccc4c(c3)OCO4)N3CCCC3)c(=O)[nH]c12 (stereo not given)	G9a inh 17.8µM
O=[N+]([O-])c1ccc([N+](=O)[O-])c(Nc2ccc(N3CCOCC3)cc2)c1	HP1b binding inh inconclusive, BAZ2B inh 18µM, JMJD2A Tudor 18µM
COc1cc(C(=O)C(=O)c2cc(OC)c(O)c(OC)c2)cc(OC)c1O	G9a inh 45µM
Cc1ccc(NS(=O)(=O)c2ccc(C(=O)Nc3nncs3)cc2)cc1	none (no result: BAZ2B inh, G9a inh)
Fc1ccccc1OCCCCCN1CCCC1	none
